Among the test systems are DU-145 prostate; K-562 leukemia; MALME-3M melanoma; MDA-MB-231 breast; RXF 393 renal; SF-268 CNS; SF-295 CNS; SF-539 CNS; UACC-257 melanoma; M14 melanoma; HCT-15 colon; HT29 colon; SNB-75 CNS; SNB-19 CNS; U251 CNS; PC-3 prostate; SK-MEL-5 melanoma; UACC-62 melanoma; LOX IMVI melanoma; SK-MEL-28 melanoma.
Holding throughout (experiment): NCI-60 one-dose screen, 48 h (100 = growth as untreated, 0 = no growth, -100 = all killed)
Common to all, as to details: 10 µM unless noted

About 83,000 compounds went through this panel and 20% of them were active in at least one assay; those are over-represented in the sample as a whole.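 Cells were grown in 96-well plates and exposed to the test compound at a single concentration for 48 hours; results are reported as percent growth, with values below 10 considered active.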 Unmarked numbers belong to inactive results. Calls of active or inactive are those of the source.

`CCc1ccc(Oc2c(-c3ccc(OCc4ccc(Cl)cc4)cc3O)n[nH]c2C(F)(F)F)cc1`: the growth with DU-145 prostate is 15%; in the assay with K-562 leukemia it was 3.36% (active); with MALME-3M melanoma, -28.3% (active); in the assay with MDA-MB-231 breast, 27.6%; in the assay with RXF 393 renal it was 65%; in the assay on SF-268 CNS, 30%. The growth in the assay on SF-295 CNS was 88.1%; in the assay with SF-539 CNS, 56.6%; in the assay on UACC-257 melanoma, 6.85% (active); in the assay with M14 melanoma it was 30.5%; in the assay on HCT-15 colon, 12.8%; with HT29 colon, 86.1%. The growth is 36.6% with SNB-75 CNS; 25.4% in the assay with SNB-19 CNS; 9.9% (active) in the assay on U251 CNS; 13.9% with PC-3 prostate; -14% (active) in the assay with SK-MEL-5 melanoma; 17.9% in the assay on UACC-62 melanoma. Moreover, the values for the growth in the assay on LOX IMVI melanoma and in the assay on SK-MEL-28 melanoma were 7.09% (active) and 22.9%, respectively.
Regarding `COc1cc(C2CC(c3cccc(Br)c3)=NN2C(C)=O)cc(OC)c1OC` (stereo not given), the growth in the assay with DU-145 prostate was 20%; in the assay on K-562 leukemia, 49.2%; in the assay with MALME-3M melanoma, 54.2%; in the assay with MDA-MB-231 breast, 4.94% (active); in the assay on RXF 393 renal it was 33.3%; with SF-268 CNS, 55.3%. Besides, the growth in the assay on SF-295 CNS was 0.219% (active); in the assay on SF-539 CNS, -5.96% (active); with UACC-257 melanoma, 81.7%; in the assay with M14 melanoma it was 8.38% (active); with HCT-15 colon it was 13.4%; in the assay on HT29 colon it was 13.8%. In addition, the growth in the assay on SNB-75 CNS is 12%; with SNB-19 CNS, 40.8%; in the assay on U251 CNS, 12.2%; in the assay on PC-3 prostate, 37.1%; with SK-MEL-5 melanoma, 23%; with UACC-62 melanoma it was 14.8%. Further, the growth was 50.1% in the assay on LOX IMVI melanoma and 70.2% in the assay on SK-MEL-28 melanoma.
`NCCCNc1nc2ccccc2c2c(=O)c3cc(OC(F)(F)F)ccc3sc12`: the growth in the assay on DU-145 prostate was -10.7% (active); with K-562 leukemia, -34.7% (active); in the assay with MALME-3M melanoma, 80.9%; in the assay on MDA-MB-231 breast it was -43.2% (active); with RXF 393 renal, 60.7%; in the assay on SF-268 CNS it was 51%. Further, the growth in the assay with SF-295 CNS was 33.4%; with SF-539 CNS it was -72% (active); in the assay with UACC-257 melanoma, 104%; with M14 melanoma, -26.4% (active); in the assay on HCT-15 colon it was -78.1% (active); in the assay with HT29 colon, -32.9% (active). Also, the growth was 58.6% with SNB-75 CNS; 7.57% (active) with SNB-19 CNS; -63% (active) in the assay with U251 CNS; 42.9% in the assay with PC-3 prostate; 59.9% in the assay on SK-MEL-5 melanoma; 88.9% in the assay on UACC-62 melanoma. Also, the growth in the assay on LOX IMVI melanoma was -97.3% (active); in the assay with SK-MEL-28 melanoma, 84.7%.
As to `O=c1c2cccc(F)c2sc2c(NCCCNCCO)nc3ccccc3c12`, the growth was 23.7% in the assay with DU-145 prostate; -20% (active) with K-562 leukemia; 74% in the assay with MALME-3M melanoma; 5.79% (active) in the assay on MDA-MB-231 breast; 50.8% in the assay with RXF 393 renal; 41.9% in the assay on SF-268 CNS. In addition, the growth in the assay with SF-295 CNS is 63.7%; in the assay with SF-539 CNS, 41.1%; in the assay on UACC-257 melanoma it was 85.6%; in the assay with M14 melanoma it was -58.5% (active); in the assay on HCT-15 colon it was 11.4%; in the assay on HT29 colon it was -39.8% (active). Further, the growth with SNB-75 CNS was 45.5%; with SNB-19 CNS, 44.1%; in the assay on U251 CNS, 38.8%; in the assay with PC-3 prostate it was 38.3%; in the assay with SK-MEL-5 melanoma, 71.7%; in the assay on UACC-62 melanoma, 59.8%. Also, the growth is -86.6% (active) with LOX IMVI melanoma and 64.2% in the assay on SK-MEL-28 melanoma.
For `N#Cc1cccc(NC(=O)c2cc(-c3ccc(F)cc3F)ccc2O)c1`, the growth in the assay with DU-145 prostate was 18.4%; with K-562 leukemia it was 13.3%; with MALME-3M melanoma it was -25.1% (active); in the assay on MDA-MB-231 breast, -2.77% (active); in the assay on RXF 393 renal it was 3.07% (active); in the assay on SF-268 CNS, 14.5%. Besides, the growth in the assay on SF-295 CNS is 80.5%; with SF-539 CNS, 16.3%; in the assay with UACC-257 melanoma, -10% (active); with M14 melanoma, 23.6%; in the assay with HCT-15 colon, 13.3%; in the assay with HT29 colon, 104%. Besides, the growth with SNB-75 CNS was 11.5%; with SNB-19 CNS, 13.7%; in the assay with U251 CNS it was 13%; with PC-3 prostate, 20.3%; in the assay with SK-MEL-5 melanoma, -98.5% (active); with UACC-62 melanoma, 13.7%. The growth in the assay with LOX IMVI melanoma is 13.2%; with SK-MEL-28 melanoma, 25.6%.
For `N#Cc1ccc(NC(=O)c2sc3nc4c(cc3c2N)C(=O)CCC4)cc1`, the growth with DU-145 prostate is 94.9%; in the assay on K-562 leukemia, 108%; with MALME-3M melanoma, 89.3%; in the assay with MDA-MB-231 breast, 109%; in the assay on RXF 393 renal, 119%; in the assay with SF-268 CNS, 102%. Besides, the growth in the assay on SF-295 CNS is 82.4%; in the assay on SF-539 CNS, 99.8%; in the assay on UACC-257 melanoma, 106%; with M14 melanoma it was 106%; with HCT-15 colon, 101%; with HT29 colon, 84.9%. In addition, the growth was 113% in the assay with SNB-75 CNS; 102% in the assay with SNB-19 CNS; 106% in the assay on U251 CNS; 107% in the assay with PC-3 prostate; 92.6% in the assay with SK-MEL-5 melanoma; 99.3% with UACC-62 melanoma. The growth was 112% in the assay on LOX IMVI melanoma and 106% with SK-MEL-28 melanoma.
